# PostGolgi ctrl = yeast control strain growth, post-Golgi counter-screen; efflux-deficient yeast background strain, growth absorbance A615, 16 h; actives 5% (n = 98,000); AID 738; inhibition, % at 10 µM
# CYP2C19 act = cytochrome P450 2C19 (human) activation; P33261; recombinant CYP2C19, luciferin-H EGE luminescence; active compounds read high; 0 = fully inhibited enzyme, 1 = untreated enzyme; activation factor at 5 µM; 96,000 tested, under 10 active;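 active = activation factor of at least 2 at 5 µM in the primary screen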;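 also: 0 = wells with 2.5 mM tranylcypromine and 1 = vehicle-only wells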
# Target sequence (P33261 whole entry, looked up): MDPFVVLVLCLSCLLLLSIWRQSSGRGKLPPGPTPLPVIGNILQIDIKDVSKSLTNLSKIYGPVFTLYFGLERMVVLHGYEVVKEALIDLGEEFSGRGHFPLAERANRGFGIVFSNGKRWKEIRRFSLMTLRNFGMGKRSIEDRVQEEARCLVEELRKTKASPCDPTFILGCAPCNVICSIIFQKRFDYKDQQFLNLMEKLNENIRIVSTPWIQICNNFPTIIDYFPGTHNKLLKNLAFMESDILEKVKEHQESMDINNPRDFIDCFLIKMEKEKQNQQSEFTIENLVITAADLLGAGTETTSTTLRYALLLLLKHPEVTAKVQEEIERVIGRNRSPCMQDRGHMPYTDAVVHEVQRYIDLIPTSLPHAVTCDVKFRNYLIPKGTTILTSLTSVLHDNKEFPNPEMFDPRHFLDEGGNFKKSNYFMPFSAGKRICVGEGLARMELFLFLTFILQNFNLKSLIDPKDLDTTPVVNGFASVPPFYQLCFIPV
# PostGolgi yeast = growth inhibition of a yeast mutant, post-Golgi transport screen. post-Golgi transport phenotypic cell assay. inhibition, % at 10 µM. actives 0.9% (n = 98,000);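 also: yeast cells grown in 1536-well plates; yeast grown about 18 h at 30C before absorbance read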
# CYP2C19 inhib = blocks human cytochrome P450 2C19; CYP2C19 Supersomes, luciferin-H EGE luminescence, 30 min; inhibition, % at 5 µM; actives 21% (n = 96,000); AID 778;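 active = CYP2C19 inhibition above a set limit at 5 µM in the primary screen, cut at about 50% in these data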;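 also: plate controls were negative control wells for no effect and 2.5 mM tranylcypromine positive control for full effect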
# CYP2C9 act = CYP2C9 (human) activation; activation factor at 5 µM; P11712; actives 1.4% (n = 96,000); recombinant CYP2C9, luciferin-H conversion, luminescence; active compounds read high; factor 1 = untreated enzyme, 0 = blocked;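 active = activation factor of 2 or more for CYP2C9 at a 5 µM dose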;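 also: 0 = sulfaphenazole-blocked wells and 1 = vehicle-only wells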
# CYP2C9 inh = inhibitors of human CYP2C9; P11712; CYP2C9 Supersomes, luciferin-H conversion, luminescence; inhibition, % at 5 µM; actives 20% (n = 96,000); AID 777;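 active = blocking of liver enzyme CYP2C9 beyond about 50% at 5 µM, limit read from the data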
# Starred values were filed as active, the others as inactive; · = no result shown. Compounds with a hit are over-represented: about 32% of the library has one in this group of screens. Rule as the data show it, unless noted: active = inhibition above about 30%; inactive = the rest.
SMILES,PostGolgi ctrl,CYP2C19 act,PostGolgi yeast,CYP2C19 inhib,CYP2C9 act,CYP2C9 inh
CC1OC(Nc2cccc3ccccc23)C(O)C(O)C1O (stereo not given),-1.9,1,17.0,-2.7,1,3.6
Nc1cc(N)nc(SCC(=O)Nc2ccc(Br)cc2Cl)n1,·,0.3,·,74.1*,0.4,55.5*
CCN(CC)S(=O)(=O)c1ccc(O)c(C(=O)OCC(=O)N(C)Cc2ccccc2)c1,-11.8,0.7,4.1,30.7,0.2,75.1*
COc1cccc(Nc2nnc(SCc3cc([N+](=O)[O-])cc4c3OCOC4)s2)c1,5.6,0.2,-0.9,82.5*,0.9,11.8
COc1cc(C=O)c(Br)cc1OC1CCCC1,33.7*,0.8,3.4,22.1,0.9,11.4
CC1=CC(C)(C)N2C(=O)C3(C(C#N)=C(N)Oc4cc(C)oc(=O)c43)c3cccc1c32 (stereo not given),16.6,0.5,-0.2,48.9,0.8,23.4
CCc1nnc(NC(=O)CSc2nc3c(cc2C#N)CCCC3)s1,-1.4,1,-2.3,-3.3,1,-2.2
CCN(CC)S(=O)(=O)c1cc(Br)c(C)cc1OC,33.3*,0.6,-14.0,41.3,2*,-104.3
COc1ccc(CNC(=O)CCOc2ccc(C(C)(C)C)cc2)cc1,12.7,0.9,-7.5,14.0,0.6,41.2
C=CCN(CC=C)C(=O)Cc1ccc(F)cc1,-3.6,0.7,-1.0,25.8,1.2,-18.9
NC(=O)N1CCN(C(=O)c2ccco2)CC1,12.7,1.2,4.0,-22.8,1.4,-35.4
COc1n[nH]c2nncnc12,23.8,1.2,-2.2,-21.4,1.2,-23.7
CC1=C(C(=O)Nc2ccccc2)C(c2cccnc2)n2nc(-c3cccnc3)nc2N1 (stereo not given),0.5,0.7,18.1,26.4,0.3,75.0*
O=C(CCN1C(=O)C2C3C=CC(C3)C2C1=O)NC1CCCc2ccccc21 (stereo not given),7.5,0.8,7.4,21.0,1.3,-32.0
CN(c1ncc(C(F)(F)F)cc1Cl)n1cc(C(=O)O)c2ccccc2c1=O,23.1,1.1,-0.1,-8.7,0.8,19.3
CCOC(=O)c1[nH]c2c(c1C)C(=O)CC(c1ccc(OC)c(OC)c1)C2 (stereo not given),24.1,0.8,-5.5,22.0,0.2,81.4*
CCCCC(=O)Nc1sc2c(c1C(=O)OCC)CCC(C=O)=C2Cl,24.0,1,-3.8,2.4,0.9,10.4
O=C(Nc1cnn(Cc2ccc(Cl)cc2Cl)c1)c1noc2c1CCCC2,33.2*,·,-5.1,·,·,·
CC(=O)c1nn(-c2cccc(Br)c2)cc1C(=O)c1ccc(Br)cc1,7.0,1.2,-1.9,-17.1,2.4*,-139.6
O=C(Cc1ccccc1)Nc1nc2ccccc2[nH]1,25.3,0.6,3.3,42.1,0.7,34.5
CCOc1ccc(NC(=O)CSC2=C(C#N)C(c3ccc4c(c3)OCO4)CC(=O)N2)cc1 (stereo not given),-1.6,0.8,-1.1,16.9,0.8,24.3
COc1ccccc1N1CCN(C(=O)CSc2nnc(NC(=O)C3CC3)s2)CC1,-1.7,0.7,2.0,33.1,0.2,81.6*
Cc1cc(C)n(-c2nc3ccccc3nc2N2CCN(S(=O)(=O)c3ccc(F)c(C)c3)CC2)n1,7.9,0.9,6.1,7.4,0.5,50.2*
O=c1oc2ccccc2n1CCCCCn1c(=O)oc2ccccc21,4.7,0.2,-1.5,84.0*,1.2,-20.8
Cc1nn(C(C)C(=O)NCc2ccccc2Cl)c(=O)c2c1sc1ccccc12 (stereo not given),54.7*,0.1,-12.7,87.5*,0,97.1*
SMILES,PostGolgi ctrl,CYP2C19 act,PostGolgi yeast,CYP2C19 inhib,CYP2C9 act,CYP2C9 inh
COc1ccc2[nH]cc(C(=O)CN3CCN(C(=O)c4ccco4)CC3)c2c1,4.9,0.9,4.6,13.1,0.8,18.6
COC(=O)c1c(NC(=S)Nc2ccccc2Cl)sc(C)c1C,-0.8,0.7,-3.4,25.3,0.7,25.9
CCCCn1c(N)c(Sc2ccc(Cl)cc2)c(=O)[nH]c1=O,9.1,0.6,-4.3,41.9,0.8,17.2
O=C(NCCC1=CCCCC1)NC1CCCCC1,6.7,·,-4.8,·,·,·
O=C(COc1ccc(/C=N/NS(=O)(=O)c2ccccc2)cc1)Nc1ccccc1,-0.3,0.7,0.5,28.9,0.3,68.2*
CCOC(=O)N1CCN(Cc2cc(=O)oc3cc4c(cc23)CCC4)CC1,3.7,0.7,-8.0,25.9,0.9,10.5
COc1cc(C=O)ccc1OCc1c(C)noc1C,1.7,0.2,4.8,84.7*,0.5,47.6
COCCN1Cc2cccc(C(=O)Nc3c(C)cccc3C)c2C1=O,10.9,0.6,5.8,42.1,0.8,25.0
CCc1nc(N)c(C#N)c(-c2ccc(O)c(OC)c2)c1C,8.6,0.5,9.2,53.2*,1,-4.8
C=CCn1cc(C(=O)NCCOC)c(=O)c2cc(S(=O)(=O)N(CC)CC)ccc21,0.8,1,5.1,1.1,0.3,74.9*
CN1CCN(S(=O)(=O)c2ccc(Sc3nc4ccccc4[nH]3)c3nsnc23)CC1,-1.6,0.8,4.9,21.8,0.6,35.3
Cc1ccc(S(=O)(=O)/C(C#N)=C/c2c(N3CC(C)OC(C)C3)nc3ccccn3c2=O)cc1 (stereo not given),4.6,0.8,5.5,20.0,0.4,56.7*
Cc1cc(C)nc(NC(=NCCc2c[nH]c3ccccc23)NC(=O)c2ccco2)n1,41.8*,0,11.2,96.4*,0,99.1*
COC(=O)c1cc2sc(Cl)cc2n1Cc1nc(-c2ccccc2)oc1C,7.1,0.8,-11.3,19.6,0.5,48.1
CC12CCCCC1(O)[N+](=O)C1=C(CCCC1)N2[O-] (stereo not given),5.0,1,-7.7,2.9,1,0.9
Cc1sc2ncnc(SCC(=O)N3CCCC3=O)c2c1C,1.8,0.4,-0.5,58.7*,0.4,62.7*
CCN(CC)S(=O)(=O)c1c(Br)cc(C)cc1Br,6.5,0.6,-4.5,40.6,2.5*,-153.7
c1ccc(-c2cc3c(N4CCOCC4)ncnc3s2)cc1,7.2,0.2,9.8,78.7*,0.7,33.7
COCCn1c(SCC(=O)NCc2cccs2)nnc1-c1ccc(OC)cc1,1.1,1,-4.5,4.6,1,4.5
COc1ccccc1NC(=O)CSc1nc(N)cc(N)n1,-5.4,0.3,-9.4,71.5*,1.7,-73.0
Cc1cc(C)c(CSc2ncc(-c3ccc([N+](=O)[O-])cc3)[nH]2)c(C)c1,48.5*,0.7,5.2,34.0,0.3,65.0*
Cn1c(SCc2nc3ccccc3[nH]2)nnc1-c1cnccn1,1.3,0.7,2.7,33.5,0.9,8.4

# Source: PubChem (several laboratories)
